About 79,000 compounds went through this panel and 15% of them were active in at least one assay; those are over-represented in the sample as a whole. Unmarked numbers belong to inactive results. Active and inactive are the calls of the source. Cut-off read from the data, not from the text of the source: active = growth inhibition above about 70%; inactive = the rest.
Experiments:
[1] = NCI Yeast Anticancer Drug Screen. Data for the rad50 strain (AID 155);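 note: 0% = growth of vehicle-only cultures of the same strain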; conditions: S. cerevisiae rad50 strain growth inhibition, stronger effect = higher value
In short: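 A DNA repair-deficient yeast mutant serves as the test organism; compound-induced growth inhibition is calculated against vehicle-treated cells.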

[2] = NCI Yeast Anticancer Drug Screen. Data for the mec2-1 strain (AID 157); conditions: S. cerevisiae mec2-1 strain, stronger effect = higher value
In short: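 Vehicle-treated cultures served as reference for growth inhibition of compound-exposed mec2-1 yeast.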

[3] = NCI Yeast Anticancer Drug Screen. Data for the sgs1 mgt1 strain (AID 161);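 note: 0% = growth of cultures given vehicle only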; conditions: S. cerevisiae sgs1 mgt1 strain, stronger effect = higher value
In short: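 Test agents were incubated with a DNA-repair-mutant yeast strain. Growth was then read and compared against vehicle-treated controls.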

[4] = NCI Yeast Anticancer Drug Screen. Data for the cln2 rad14 strain (AID 165);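 note: 0% = growth equal to vehicle treated cultures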; conditions: S. cerevisiae cln2 rad14 strain, stronger effect = higher value
In short: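 Each compound was tested on cln2 rad14 yeast. Inhibition of growth was calculated against vehicle-exposed controls.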

[5] = NCI Yeast Anticancer Drug Screen. Data for the bub3 strain (AID 167); conditions: S. cerevisiae bub3 mutant strain, stronger effect = higher value
In short: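 Inhibition values come from growth of compound-treated mutant yeast normalised to vehicle-treated controls.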

[6] = NCI Yeast Anticancer Drug Screen. Data for the mlh1 rad18 strain (AID 175); conditions: S. cerevisiae mlh1 rad18 strain growth inhibition, stronger effect = higher value
In short: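 Vehicle-treated cultures served as the reference for growth inhibition in a yeast strain carrying DNA damage repair alterations exposed to each compound.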

[7] = at 5.0 µM (retest, dose inferred, filed as 0.5)
[8] = at 50.0 µM (retest, dose inferred, filed as 5.0)

SMILES | growth inhibition [1, 7] [%] | growth inhibition [1, 8] | growth inhibition ([1]; at 50.0 µM) | growth inhibition [2, 7] [%] | growth inhibition [2, 8] | growth inhibition ([2]; at 50.0 µM) | growth inhibition [3, 7] [%] | growth inhibition [3, 8] | growth inhibition ([3]; at 50.0 µM) | growth inhibition [4, 7] [%] | growth inhibition [4, 8] | growth inhibition ([4]; at 50.0 µM) | growth inhibition [5, 7] [%] | growth inhibition [5, 8] | growth inhibition ([5]; at 50.0 µM) | growth inhibition [6, 7] [%] | growth inhibition [6, 8] | growth inhibition ([6]; at 50.0 µM)
CCCCCCCCC1(OCCCS(=O)(=O)O)COc2ccccc2OCCOCCOc2ccccc2OC1 | -13 | 87% (active) | 97.9% (active) | -4 | 74% (active) | 87% (active) | -6 | 73% (active) | 97.9% (active) | -4 | 73% (active) | 93.6% (active) | -8 | 80% (active) | 96% (active) | -7 | 87% (active) | 95.2% (active)
Nc1ccccc1Nc1c([N+](=O)[O-])cc(C(F)(F)F)cc1[N+](=O)[O-] | 53 | 78% (active) | 89.2% (active) | 41 | 55% | 92.3% (active) | 48 | 69% | 92.7% (active) | 42 | 55% | 85.5% (active) | 46 | 61% | 91.4% (active) | 51 | 76% (active) | 90.5% (active)
NCc1ccccc1-c1c2nc(c(-c3ccccc3CN)c3ccc([nH]3)c(-c3ccccc3CN)c3nc(c(-c4ccccc4CN)c4ccc1[nH]4)C=C3)C=C2 | 41 | 84% (active) | 79% (active) | 34 | 83% (active) | 83% (active) | 37 | 82% (active) | 86.2% (active) | 32 | 66% | 78.8% (active) | 37 | 90% (active) | 79.7% (active) | 54 | 84% (active) | 76.2% (active)
CCOC(CC)C(O)(c1ccc(N(C)C)cc1)c1ccc(N(C)C)cc1 (centres undefined) | -2 | 94% (active) | 98.3% (active) | -1 | 69% | 98.2% (active) | 0 | 95% (active) | 98.6% (active) | -3 | 63% | 97.5% (active) | 4 | 88% (active) | 98.7% (active) | 1 | 98% (active) | 98.2% (active)
CCCC(=O)Oc1c(Br)cc(Br)cc1Br | -1 | 17% | 21.6% | -4 | 7% | 21.3% | -4 | 7% | 19.1% | -6 | -19% | 44.9% | 1 | 19% | 45.5% | -1 | 12% | 20.6%
O=C1CC2Sc3ccccc3N=C2N1c1ccc(Cl)cc1Cl (centres undefined) | 36 | 96% (active) | 88.2% (active) | 33 | 100% (active) | 93.2% (active) | 42 | 100% (active) | 88.8% (active) | 34 | 73% (active) | 65.2% | 39 | 99% (active) | 92% (active) | 47 | 98% (active) | 89.6% (active)
Cc1c(-c2ccccc2)ccnc1/C=N/NC(=S)NCCc1ccccc1 | 49 | 77% (active) | 76.3% (active) | 52 | 85% (active) | 76.3% (active) | 52 | 83% (active) | 75.5% (active) | 42 | 80% (active) | 70% | 55 | 84% (active) | 77.7% (active) | 49 | 80% (active) | 74% (active)
Cn1cnc(=S)c2[nH]cnc21 | -1 | -2% | 10.9% | -3 | -4% | -0.45% | -2 | -5% | -4.55% | -2 | -4% | 59.6% | 0 | -5% | -8.5% | -4 | -1% | 4.05%
COc1cccc2c1C(=O)c1c(O)c3c(c(O)c1C2=O)CC(O)(C(C)=O)CC3OC1CC(NCC2(O)OCC(O)C2O)C(O)C(C)O1 (centres undefined) | 50 | 96% (active) | 88.8% (active) | 34 | 98% (active) | 88.6% (active) | 33 | 98% (active) | 86.8% (active) | 44 | 97% (active) | 87.4% (active) | 34 | 98% (active) | 87.1% (active) | 40 | 96% (active) | 91% (active)
CCCCc1ccc2nc(C)cc(N=[N+]=[N-])c2c1 | 2 | 98% (active) | 89.7% (active) | -14 | 90% (active) | 99% (active) | -6 | 96% (active) | 94.8% (active) | -14 | 48% | 94.7% (active) | -9 | 92% (active) | 97.2% (active) | -2 | 98% (active) | 96.3% (active)
CC(CCl)OC(=O)Nc1cccc(C(F)(F)F)c1 (centres undefined) | 55 | 82% (active) | 73.1% (active) | 40 | 50% | 31.5% | 42 | 70% (active) | 83% (active) | 41 | 51% | 62% | 37 | 77% (active) | 74.8% (active) | 55 | 87% (active) | 73% (active)
COc1ccc(C2c3cc4c(cc3OC(O)C2C)OCO4)c(OC)c1 (centres undefined) | -2 | 96% (active) | 85.6% (active) | 1 | 95% (active) | 58.5% | 5 | 95% (active) | 83.8% (active) | -8 | 89% (active) | 68.9% | -4 | 88% (active) | 68.8% | -5 | 97% (active) | 87.5% (active)
O=C(Nc1ccc(NC(=O)Nc2cc(C(=O)Nc3ccc(C4=NCCN4)cc3)ccc2C(=O)Nc2ccc(C3=NCCN3)cc2)cc1)Nc1cc(C(=O)Nc2ccc(C3=NCCN3)cc2)ccc1C(=O)Nc1ccc(C2=NCCN2)cc1 | 7 | -4% | 95.5% (active) | 0 | -6% | 94.5% (active) | 2 | -3% | 95.9% (active) | -1 | 1% | 95% (active) | 2 | 16% | 97% (active) | 7 | -2% | 96.5% (active)
O=C(CCCO)N/N=C\c1ccc([N+](=O)[O-])s1 | 5 | 31% | 18.8% | -7 | 23% | -3.55% | 8 | 39% | 31.8% | -2 | 20% | 72.2% (active) | -1 | 17% | 5.5% | 12 | 74% (active) | 62.2%
COc1ccc(C2NCc3c(sc4c3CCCC4)-n3cccc32)cc1 (centres undefined) | -4 | 43% | 57.1% | -2 | 31% | 11.8% | -13 | 84% (active) | 93.2% (active) | -5 | 53% | 57.9% | 0 | 54% | 18.7% | -7 | 87% (active) | 77% (active)
Cc1ccc(S(=O)(=O)NC2(C=O)CCC(C(C)(C)C)CC2)cc1 (centres undefined) | 15 | 86% (active) | 77.7% (active) | 20 | 88% (active) | 68.4% | 25 | 84% (active) | 82% (active) | 20 | 92% (active) | 77.5% (active) | 19 | 88% (active) | 84.7% (active) | 37 | 95% (active) | 81% (active)
O=C1C2Nc3ccccc3SC2C(=O)N1c1ccccc1C(F)(F)F (centres undefined) | 3 | 35% | 73.8% (active) | 3 | 11% | 12.5% | 16 | 24% | 47.4% | 2 | 11% | 46.5% | -1 | 29% | 13.7% | 7 | 44% | 73.2% (active)
CNC(=O)c1cc(NC(=O)c2ccc(C(=O)Nc3cc(C(=O)NC)cc(C4=NCCN4)c3)cc2)cc(C2=NCCN2)c1 | 3 | -3% | 98.8% (active) | 11 | 1% | 99.6% (active) | -6 | -3% | 99.3% (active) | 0 | 8% | 92.8% (active) | 5 | 1% | 98.7% (active) | 2 | -19% | 98.6% (active)

— PubChem BioAssay (NCI)
